# Giardia FBPA inh: Giardia lamblia aldolase inhibition. A8B2U2. 0.71% of 290,000 active. purified Giardia FBPA. Potency, µM (top dose mostly 59.6 µM), for inactives: top-dose activity, negative = inhibition, most hits filed as inhibitors; further: potency means the concentration at half of the fitted maximal effect; nearly all actives have a fitted effect of over 55% in size
# Target sequence (A8B2U2 whole entry, looked up): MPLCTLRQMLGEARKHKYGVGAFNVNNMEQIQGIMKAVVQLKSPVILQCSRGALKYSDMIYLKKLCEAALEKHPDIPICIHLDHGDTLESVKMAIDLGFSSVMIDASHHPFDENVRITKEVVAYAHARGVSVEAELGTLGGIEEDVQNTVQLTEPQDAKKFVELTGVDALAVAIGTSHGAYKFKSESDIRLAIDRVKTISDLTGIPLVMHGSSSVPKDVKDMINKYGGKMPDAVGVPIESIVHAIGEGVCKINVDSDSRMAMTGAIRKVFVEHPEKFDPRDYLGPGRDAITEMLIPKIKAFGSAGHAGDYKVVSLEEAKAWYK
#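 40 nM FBPA preincubated 10 min at RT with compound (up to 57.5 uM final), then substrate plus GAPDH/TPI/NAD/arsenate coupling and diaphorase/resazurin added. Fluorescence read after 20 min at RT, 525/598 nm.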
# RE007 growth inh: less growth of the S. pombe RE007 Vpr strain. Potency, µM (titrated, usually from 92.2 µM), inactives show at the top dose activity change, negative = less growth, most hits filed as inhibitors. AID 651644. 0.21% of 360,000 active. S. pombe RE007 Vpr strain, BacTiter-Glo ATP luminescence, 24 h; active means well fitted falling curve with a large enough effect; inconclusive means small, poorly fitted or top-dose-only effect; inactive means no such curve, though single readings can be large or run the other way; further: potency means the concentration at half of the fitted maximal effect; nearly all actives have a fitted effect of over 50% in size
#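 Fission yeast RE007 carrying one integrated HIV-1 vpr copy, seeded at OD 0.01 in PMG+AL medium with 23 nL pinned compound. Grown 24 h at 30 degrees; viability read by BacTiter-Glo luminescence after 5 min.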
# FMDV antiviral: antivirals against foot and mouth disease virus | FMDV antiviral cell-based qHTS | Potency, µM (doses to about 57.9 µM), for the others: at the top dose activity change, negative = inhibition, actives largely listed as inhibitors | 1.2% of 410,000 active | AID 1159524; calls by dose curve; tested in HEK293T cells; further: read-out not given here; potency means the concentration at half of the fitted maximal effect; nearly all actives have a fitted effect of over 45% in size
# Sm TGR inh: inhibitors of Schistosoma mansoni thioredoxin glutathione reductase; purified TGR, DTNB reduction, TNB absorbance 405 nm; 3% of 360,000 active; Potency, µM (top dose mostly 114 µM), without a hit: top-dose activity change, negative = inhibition, actives largely listed as inhibitors; Q962Y6; further: potency means the concentration at half of the fitted maximal effect; nearly all actives have a fitted effect of over 60% in size
#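 First, TGR (20 nM dispensed) and NADPH were mixed with compound. Second, a 15 min room-temperature incubation followed. Third, further NADPH and then DTNB were added to start the reaction. Finally, TNB absorbance was monitored kinetically.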
# Tb PYK inh: T. brucei pyruvate kinase inhibition. Q57TT1. TbPYK enzyme, Kinase-Glo Plus ATP luminescence, 45 min. Potency, µM (highest dose often 76.8 µM), for the others: at the highest dose activity, negative = inhibition, hits mostly inhibitors. 0.12% of 410,000 active; further: potency means the concentration at half of the fitted maximal effect; nearly all actives have a fitted effect of over 50% in size
#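 T. brucei PYK with substrate was exposed to pin-transferred compounds across a concentration series, then started with 130 uM ADP (final). After 45 min at room temperature, Kinase-Glo Plus luminescence was read, normalized and curve-fitted.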
# HCMV inh: human cytomegalovirus inhibition; 4.5% of 410,000 active; HFF cells, HCMV-luciferase reporter, 72 h; stronger effect = lower value; AID 1259415; activity change, negative = inhibition, % at 57.5 µM; in the data active means activity change below about -60%; inconclusive means no clear call, values can overlap the other calls; inactive means above about -39%
#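 After 16 h attachment at 37C, HFF cells received test compound and HCMV-luciferase (1 PFU/cell); reporter luminescence read 72 h later, data normalized against buffer-only and known inhibitor Salinomycin.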
# The depositor's hits bear a star; u = inconclusive; x = not tested or not shown; ! = not confirmed by another sample; [ ] = remark or other dose. This is a sample that favours compounds with a hit; in the whole collection about 7.7% have one here. Unless noted, the call rests on the fitted dose curve; in most records, active means well fitted curve in the direction sought with a large enough effect; inconclusive means small, poorly fitted or top-dose-only effect, or another doubt; inactive means no such curve, though single readings can be large; an effect the other way counts as inactive or inconclusive. On the % scale 0 is the no-effect control and ±100 the full control effect.
SMILES,Giardia FBPA inh,RE007 growth inh,FMDV antiviral,Sm TGR inh,Tb PYK inh,HCMV inh
Cc1cc(C)c2nc3sc(=Cc4ccc(-c5ccccc5C(=O)O)o4)c(=O)n3c2c1,x,-17%,-14%,x,-17%,26
Oc1ccc(/C=N/Nc2ncc(Br)cn2)c(O)c1,0%,-3%,10%,2%,-10%,124
CCOc1ccc(-n2c(CC)nc3ccccc3c2=O)cc1,0%,13%,-22%,-4%,-2%,-87*
CCC(C)(C)n1nnnc1C(c1cc2ccc(OC)cc2[nH]c1=O)N1CCc2ccccc21 (stereo unspecified),4%,18%,-14%,35µM*,u,13
O=C1S/C(=C\c2ccc(N3CCOCC3)o2)C(=O)N1Cc1ccc(F)cc1,u,u,-14%,5µM*,u,x
CCOC(=O)c1c(NC(=O)CCl)sc(CN(C)C)c1-c1ccccc1,-3%,9%,35µM*,16µM*,-15%,-6
CCOC(=O)N1CCC(NC(=O)CS(=O)(=O)Cc2nc(-c3cccc(Cl)c3)oc2C)CC1,5%,-1%,-26%,35µM*,3%,-60*
COCC(=O)Oc1c(S(=O)(=O)c2ccc(C)cc2)c(C)nn1C(C)(C)C,-2%,-2%,-13%,u,3%,-71*
CCCc1nc(SCc2cc(=O)c3ccc(C)c(C)c3[nH]2)n[nH]1,x,x,-27%,-2%,4%,-21
CC1CCN(C(=O)C2CCN(S(=O)(=O)c3cc(Cl)ccc3Cl)CC2)CC1,11%,-15%,-19%,0%,-16%,-87*
OCCNCCc1c[nH]c2ccc(OCc3ccccc3)cc12,5%,-2%,0%,u,1%,-60*
Cc1ccc(CN(C(=O)COc2cccc([N+](=O)[O-])c2)c2ccccn2)cc1,x,x,-8%,-1%,8%,-6
Cc1cccc(NC(=O)c2cccc(N3C(=O)C4C5C=CC(C6CC56)C4C3=O)c2)c1 (stereo unspecified),3%,4%,16µM*,-21%,-2%,2
Nc1nnnn1-c1ccccc1,x,x,x,x,0%,x
Cc1c(C(=O)N2CCC(C(=O)Nc3ccc(F)c(Cl)c3)CC2)sc2nc[nH]c(=O)c12,x,x,-23%,-4%,-10%,-25
NCCS,16µM*!,0%,2%,-11%,-1%,5
CCCOC(=O)c1ccc(Oc2c(-c3ccc(O)cc3O)n[nH]c2C)cc1,0%,36%,-8%,0%,-1%,-77*
CC(=O)c1c(C)oc2c1cc(NS(=O)(=O)c1ccc(Br)cc1)c1ccccc12,x,x,-30%,6%,18%,-10
CC(C)(C)C(=O)Nc1ccc(NC(=O)C(C)(C)C)cc1,10%,1%,17%,20%,3%,-84*
N#Cc1nc(COc2ccccc2)oc1NCCCn1ccnc1,1%,-14%,9%,-3%,-10%,6
O=S(=O)(NCC(c1cccs1)S(=O)(=O)c1ccccc1)c1ccccc1 (stereo unspecified),x,x,32%,0.32µM*,3%,27
COc1ccc(-c2nnc3c4ccccc4c(-c4ccccc4)nn23)cc1,x,x,-13%,1%,4%,-3
COC(=O)N/N=C/c1cccs1,0%,-8%,3%,0%,2%,-26
O=C(O)COc1ccc2c3c(c(=O)oc2c1)CCCC3,7%,-4%,-7%,x,-2%,-80*
COc1ccc(Cl)cc1C(=O)NCCS(=O)(=O)N1CCN(c2ccccc2OC)CC1,x,x,8.9µM*,0%,1%,-20
SMILES,Giardia FBPA inh,RE007 growth inh,FMDV antiviral,Sm TGR inh,Tb PYK inh,HCMV inh
CC1(C)CC[C@]2(C(=O)O)CC[C@]3(C)C(=CC[C@@H]4[C@@]5(C)CC[C@H](O[C@@H]6O[C@H](C(=O)O)[C@@H](O)[C@H](O[C@@H]7OC[C@H](O)[C@H](O)[C@H]7O)[C@H]6O)C(C)(C)[C@@H]5CC[C@]43C)[C@@H]2C1,x,u,-66%,x,2%,-100*
NS(=O)(=O)c1ccc(CCNC(=O)c2ccc(Cl)c(S(=O)(=O)N3CCCCC3)c2)cc1,x,-1%,45µM*,x,0%,u
COc1ccc(-n2c(N)c(C(=O)NCc3ccco3)c3nc4ccccc4nc32)cc1,-20%,0%,x,45µM*,2%,u
O=[N+]([O-])c1c(Nc2cccc(O)c2)cc(Cl)c2nonc12,0%,-15%,22µM*,0.35µM*,8%,-102*
CN(Cc1ccccc1)C(=O)Cn1c(=O)c2cccn2c2ccc(F)cc21,x,x,2%,12%,8%,76
CC1=Nc2cc(C(=O)NC3CCC(C)CC3)ccc2Sc2c(C)ccc(C)c21 (stereo unspecified),x,x,33%,5%,2%,x
O=C(Cn1c(=O)n(CCc2ccccc2)c(=O)c2c3c(sc21)CCCC3)Nc1ccc(F)c(F)c1,x,x,u,0%,-6%,-17
O=C(C1CCCN1S(=O)(=O)c1cccc2nsnc12)N1CCN(c2ccccc2)CC1 (stereo unspecified),x,13%,-3%,-2%,4%,x
COc1ccc(CNC(=O)c2cc(=O)[nH]c3ccc(S(=O)(=O)N4CCCC4)cc23)c(OC)c1,x,x,-9%,3%,7%,-8
NS(=O)(=O)c1ccc(CCNC(=O)c2ccc(S(=O)(=O)N3CCCCC3)cc2)cc1,2%,6%,u,4%,6%,-32
CC1CCCCC1n1c(-c2cccnc2)n[nH]c1=S (stereo unspecified),-6%,9%,-4%,-6%,11µM*,-30
Cc1nc2cc(NS(=O)(=O)c3c(C)c(C)cc(C)c3C)ccc2s1,-23%,2%,-22%,-8%,-10%,-82*
COC(=O)[C@@H]1OC(c2ccccc2)O[C@H]1C(=O)OC,7%,x,x,x,x,x
Cc1ccc(C(=O)NCC(=O)Nc2ccncc2)cc1C,0%,18%,-17%,-23%,4%,-74*
Cc1ccc(C(C)C)cc1OCC(=O)Nc1nnc(C2CC2)s1,x,9%,-14%,x,-4%,-84*
O=[N+]([O-])c1ccc(Cl)c(S(=O)(=O)Nc2cccc(-c3ccc(N4CCCC4)nn3)c2)c1,x,-14%,37%,0%,-3%,-11
C[C@H]1COC2=C1C(=O)C(=O)c1c2ccc2c1CCCC2(C)C,u,-29%,-23%,4µM*,-4%,x
O=C(CSc1nc2ncccc2[nH]1)c1cccc([N+](=O)[O-])c1,-30%,4%,-28%,-20%,-9%,-66*
O=C1CCCN1c1ccc(S(=O)(=O)Nc2ccc3c(c2)OCCO3)cc1,10%,-4%,x,3%,0%,-81*
C#CCOC(=O)c1ccccc1C(=O)n1nnc2ccccc21,-7%,-4%,22µM*,-44%,0%,39
C[C@@H]1CN([C@@H](C)CO)C(=O)CCCn2cc(nn2)CO[C@H]1CN(C)C(=O)Nc1cccc(C(F)(F)F)c1,x,x,x,x,x,-13
COC(=O)c1ccc(C(=O)OC)nc1,1%,13%,-5%,-4%,12%,17
O=C(O)c1cc(-c2ccccc2)n(-c2ccccc2C(=O)O)n1,-8%,-16%,13%,0%,-1%,-100*

# Screening data deposited in PubChem BioAssay by National Center for Advancing Translational Sciences (NCATS).
